This is an account of results in PubChem BioAssay (EPA / NIEHS).

Results filed as inconclusive are left out. Calls of active or inactive are those of the source. How the source made its calls, unless noted: active means hit-call score of the fitted dose curve at least 0.9, where 1 is the maximum; inactive means score below 0.9.

The target in test [1] is Paired box protein Pax-6 (Homo sapiens) (UniProt P26367). The experiment in a line: ATG_Pax6_CIS: Attagene CIS-FACTORIAL HepG2 Assay for human Paired Box 6 (PAX6) (AID 2282956). The following applies: HepG2 CIS-FACTORIAL PAX6 reporter transcription, RNA readout; actives raise or lower the signal. The method in brief: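 HepG2 cells transiently transfected with cis-promoter-driven multiplexed reporter units sensing endogenous transcription factor activity; 24 h chemical exposure. Reporter mRNA quantified by RT-PCR, 6-FAM labelling, HpaI digestion and capillary electrophoresis; bidirectional fit versus DMSO baseline.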
Sequence of Paired box protein Pax-6 (Homo sapiens) (P26367 whole entry, looked up): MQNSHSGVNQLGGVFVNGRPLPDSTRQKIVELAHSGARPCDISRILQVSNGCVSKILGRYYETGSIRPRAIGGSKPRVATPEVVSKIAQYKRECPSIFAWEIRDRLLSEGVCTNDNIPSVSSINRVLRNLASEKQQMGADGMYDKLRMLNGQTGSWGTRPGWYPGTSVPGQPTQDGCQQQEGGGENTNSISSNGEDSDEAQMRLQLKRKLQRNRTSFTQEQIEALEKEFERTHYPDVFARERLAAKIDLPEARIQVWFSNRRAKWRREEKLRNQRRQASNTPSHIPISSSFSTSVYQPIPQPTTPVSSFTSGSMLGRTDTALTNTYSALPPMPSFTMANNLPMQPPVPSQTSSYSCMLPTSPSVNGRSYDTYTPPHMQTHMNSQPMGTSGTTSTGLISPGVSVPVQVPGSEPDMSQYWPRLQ

A short description of test [2]: ATG_PXRE_CIS: Attagene CIS-FACTORIAL HepG2 Assay for human Pregnane X Receptor Element (PXRE) (AID 2282957). The following applies: HepG2 Attagene CIS-FACTORIAL PXRE reporter, mRNA; actives raise or lower the signal. The method in brief:
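Transfect HepG2 with MRTUs (cis promoter elements); dose chemical, incubate 24 h; isolate RNA, RT with oligo(dT), PCR, 6-FAM label, HpaI cut, CE. Gain/loss fit vs DMSO.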

Test [3] is described as follows: ATG_PPRE_CIS: Attagene CIS-FACTORIAL HepG2 Assay for human Peroxisome Proliferator-activated Response Element (PPRE) (AID 2282958). The following applies: HepG2 PPRE cis-element reporter, Attagene transcription factor profiling; actives raise or lower the signal. The method in brief: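 HepG2 cells are transiently transfected with multiplexed cis-promoter reporter units to report endogenous PPAR activity. After 24 h dosing, reporter mRNA is read by RT-PCR and capillary electrophoresis. Fitting is bidirectional against DMSO.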

Test [4] can be described thus: ATG_RORE_CIS: Attagene CIS-FACTORIAL HepG2 Assay for human RAR-related Orphan Receptor Element (RORE) (AID 2282959). The following applies: HepG2 Attagene cis-factorial RORE reporter, mRNA; actives raise or lower the signal. The method, boiled down: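 HepG2 cells carrying transiently transfected cis-regulated reporter units; RORE-driven reporter mRNA quantified 24 h post-dosing by RT-PCR, 6-FAM primer extension, HpaI digestion and capillary electrophoresis. Bidirectional fit versus DMSO.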

Test [5] is described as follows: ATG_Sox_CIS: Attagene CIS-FACTORIAL HepG2 Assay for human SRY-box transcription factor (SOX) (AID 2282960). The note with it: HepG2 Attagene cis-factorial SOX reporter, mRNA; actives raise or lower the signal. The method in brief:
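HepG2 cells transiently transfected with multiple cis-regulated reporter units, then dosed for 24 h. Reporter mRNA quantified by RT-PCR, fluorescent labelling, HpaI digestion and capillary electrophoresis; bidirectional fit versus DMSO.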

Test [6] concerns the target Transcription factor Sp1 (Homo sapiens) (UniProt P08047). Briefly: ATG_Sp1_CIS: Attagene CIS-FACTORIAL HepG2 Assay for human Specificity Protein 1 (Sp1) (AID 2282961). The note with it: HepG2 Sp1 cis-reporter transcription, actives raise or lower the signal. The method, boiled down: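 HepG2 cells transiently transfected with multiplexed cis-regulated reporter constructs, chemical exposure 24 h. Reporter mRNA quantified by RT-PCR with capillary electrophoresis; bidirectional fit relative to DMSO.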

Test [7] in a line: ATG_SREBP_CIS: Attagene CIS-FACTORIAL HepG2 Assay for human Sterol Regulatory Element Binding (SREBP) (AID 2282962). The note with it: HepG2 Attagene cis-factorial SREBP reporter, mRNA; actives raise or lower the signal. The method, boiled down: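 HepG2 cells transiently transfected with multiplexed cis-promoter reporter units sensing endogenous transcription factors; reporter mRNA measured 24 h after dosing by RT-PCR, 6-FAM labeling, HpaI digestion and capillary electrophoresis. Bidirectional fit versus DMSO.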

Test [8] deals with Signal transducer and activator of transcription 3 (Homo sapiens) (UniProt P40763). Briefly: ATG_STAT3_CIS: Attagene CIS-FACTORIAL HepG2 Assay for human Signal Transducer and Activator of Transcription 3 (STAT3) (AID 2282963). The note with it: HepG2, Attagene cis-factorial STAT3 reporter transcription; actives raise or lower the signal. The method, boiled down: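 Endogenous STAT3-responsive cis-element activity was read in transiently transfected HepG2 cells after 24 h treatment. Reporter transcripts were quantified via RT-PCR and capillary electrophoresis, with DMSO as negative control and bidirectional curve fitting.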
Sequence of Signal transducer and activator of transcription 3 (Homo sapiens) (P40763 whole entry, looked up): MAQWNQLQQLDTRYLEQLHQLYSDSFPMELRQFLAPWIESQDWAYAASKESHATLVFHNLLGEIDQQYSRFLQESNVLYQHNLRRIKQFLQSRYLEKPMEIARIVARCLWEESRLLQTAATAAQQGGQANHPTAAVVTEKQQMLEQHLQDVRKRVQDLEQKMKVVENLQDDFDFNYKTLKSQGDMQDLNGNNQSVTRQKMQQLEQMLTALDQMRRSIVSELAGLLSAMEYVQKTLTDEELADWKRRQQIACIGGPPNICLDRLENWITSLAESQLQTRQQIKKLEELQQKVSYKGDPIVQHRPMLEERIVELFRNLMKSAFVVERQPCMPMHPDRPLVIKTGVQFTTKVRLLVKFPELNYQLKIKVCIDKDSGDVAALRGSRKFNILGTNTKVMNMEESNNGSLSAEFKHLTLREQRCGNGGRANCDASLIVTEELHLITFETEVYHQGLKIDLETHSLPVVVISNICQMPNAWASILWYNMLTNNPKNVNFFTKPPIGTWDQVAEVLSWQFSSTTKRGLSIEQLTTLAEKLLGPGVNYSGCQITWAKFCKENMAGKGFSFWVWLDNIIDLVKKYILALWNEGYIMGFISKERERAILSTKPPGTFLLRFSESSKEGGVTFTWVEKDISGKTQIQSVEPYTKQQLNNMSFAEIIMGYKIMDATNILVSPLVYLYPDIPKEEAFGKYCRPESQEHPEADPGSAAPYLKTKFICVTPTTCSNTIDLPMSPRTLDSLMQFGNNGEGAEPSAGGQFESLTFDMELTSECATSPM

Test [9] is described as follows: ATG_TA_CIS: Attagene CIS-FACTORIAL HepG2 Assay for human TA Basal Promoter (AID 2282964). The following applies: HepG2 Attagene CIS-factorial TA basal promoter reporter; actives raise or lower the signal. The method, boiled down: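 Fluorescence from labelled RT-PCR reporter fragments, separated by capillary electrophoresis, gives the signal. Cells: HepG2 transiently carrying multiple reporter units, 24 h chemical dosing. Gain or loss relative to DMSO.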

A short description of test [10]: ATG_TCF_b_cat_CIS: Attagene CIS-FACTORIAL HepG2 Assay for human T-Cell-Factor with beta-catenin (TCF/b-cat) (AID 2282965). The note with it: HepG2 TCF/beta-catenin cis-reporter transcription, actives raise or lower the signal. The method, boiled down: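 Endogenous TCF/LEF activity read as reporter transcript level via RT-PCR and capillary electrophoresis fluorescence in transfected HepG2, 24 h exposure; gain or loss of signal fitted against DMSO controls.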

A short description of test [11]: ATG_TAL_CIS: Attagene CIS-FACTORIAL HepG2 Assay for human TAL Basal Promoter (AID 2282966).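 Further: background control endpoint measuring basal TAL promoter reporter mRNA not a specific factor.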 The note with it: HepG2 Attagene cis-factorial TAL promoter reporter; actives raise or lower the signal. The method, boiled down:
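Fluorescence of labelled reporter cDNA fragments, resolved by capillary electrophoresis, gave the readout. Human HepG2 liver cells carried transiently transfected cis-element reporter units and were treated for 24 hours; activity was fitted bidirectionally against DMSO.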

Test [12] can be described thus: ATG_TGFb_CIS: Attagene CIS-FACTORIAL HepG2 Assay for human Transforming Growth Factor (TGF) (AID 2282967). The following applies: HepG2 Attagene CIS TGFb reporter, mRNA transcription; actives raise or lower the signal. The method in brief: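 Bidirectional fitting relative to DMSO gave the endpoint. Underlying data: reporter mRNA from HepG2 cells carrying transiently transfected cis-regulated reporter constructs, harvested 24 h after dosing and analyzed by RT-PCR and capillary electrophoresis.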

The nature of test [13]: ATG_VDRE_CIS: Attagene CIS-FACTORIAL HepG2 Assay for human Vitamin D Receptor Element (VDRE) (AID 2282968). The note with it: HepG2 VDRE cis-reporter transcription, actives raise or lower the signal. The method, boiled down: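 Reporter mRNA induction, quantified by capillary electrophoresis of fluorescently labelled RT-PCR products, was read 24 h after dosing HepG2 cells carrying transiently transfected cis-regulated reporter units; gain or loss relative to DMSO.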

The target in test [14] is X-box-binding protein 1 (Homo sapiens) (UniProt P17861). The experiment in a line: ATG_Xbp1_CIS: Attagene CIS-FACTORIAL HepG2 Assay for human X-box Binding Protein 1 (XBP1) (AID 2282972). The following applies: HepG2 XBP1 cis-element reporter, Attagene multiplex; actives raise or lower the signal. The method, boiled down: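 HepG2 cells transiently transfected with multiple cis-element reporter units report endogenous TF activity; 24 h exposure, then reporter mRNA measured by RT-PCR, 6-FAM labelling, HpaI digestion and capillary electrophoresis. Bidirectional fitting versus DMSO.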
Sequence of X-box-binding protein 1 (Homo sapiens) (P17861 whole entry, looked up): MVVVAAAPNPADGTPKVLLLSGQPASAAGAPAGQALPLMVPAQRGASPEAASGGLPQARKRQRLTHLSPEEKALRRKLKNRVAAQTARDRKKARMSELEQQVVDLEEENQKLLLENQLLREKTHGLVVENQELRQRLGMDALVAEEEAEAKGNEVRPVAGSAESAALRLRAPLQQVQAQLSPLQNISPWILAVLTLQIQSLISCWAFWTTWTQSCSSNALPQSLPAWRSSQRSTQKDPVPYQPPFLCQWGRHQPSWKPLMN

Test [15] is described as follows: ATG_M_19_TRANS: Attagene TRANS-FACTORIAL HepG2 Assay for M19 Transcription Factor (Internal Marker) (AID 2282974; active means hit-call score of the fitted dose curve at least 0.9, where 1 is the maximum). The note with it: HepG2 Attagene TRANS-FACTORIAL M19 internal marker reporter. The method in brief:
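HepG2 transiently transfected with GAL4-UAS multiplex reporter constructs, exposed 24 h; reporter RNA quantified by RT-PCR, 6-FAM labeling, HpaI digestion and capillary electrophoresis; internal background marker fitted upward versus DMSO.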

For test [16], the target named is Estrogen receptor (Homo sapiens) (UniProt P03372). Briefly: ATG_ERa_TRANS: Attagene TRANS-FACTORIAL HepG2 Assay for human Estrogen Receptor alpha (ERa) (AID 2282970; active means hit-call score of the fitted dose curve at least 0.9, where 1 is the maximum). The following applies: HepG2 Attagene TRANS ERa GAL4 reporter, mRNA. The method in brief:
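Human liver HepG2, transient transfection of multiple GAL4-UAS reporter units; TRANS format (exogenous NR-Gal4 chimera). 24 h dosing. Readout: reporter mRNA, RT-PCR, 6-FAM primer extension, HpaI digest, capillary electrophoresis. Positive direction vs DMSO.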

The target in test [17] is Androgen receptor (Homo sapiens) (UniProt P10275). Briefly: ATG_AR_TRANS: Attagene TRANS-FACTORIAL HepG2 Assay for human Androgen Receptor (AR) (AID 2282973; active means hit-call score of the fitted dose curve at least 0.9, where 1 is the maximum). The following applies: HepG2 Attagene TRANS-FACTORIAL AR reporter transcription. The method, boiled down: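 Steps: transfect HepG2 with multiple GAL4-UAS reporter transcription units (TRANS format, exogenous NR-Gal4 protein); dose 24 h; isolate RNA, reverse-transcribe, PCR-amplify, FAM-label, HpaI-digest; resolve by capillary electrophoresis. Positive direction vs DMSO.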
Sequence of Androgen receptor (Homo sapiens) (P10275 whole entry, looked up, the tested form may be a part): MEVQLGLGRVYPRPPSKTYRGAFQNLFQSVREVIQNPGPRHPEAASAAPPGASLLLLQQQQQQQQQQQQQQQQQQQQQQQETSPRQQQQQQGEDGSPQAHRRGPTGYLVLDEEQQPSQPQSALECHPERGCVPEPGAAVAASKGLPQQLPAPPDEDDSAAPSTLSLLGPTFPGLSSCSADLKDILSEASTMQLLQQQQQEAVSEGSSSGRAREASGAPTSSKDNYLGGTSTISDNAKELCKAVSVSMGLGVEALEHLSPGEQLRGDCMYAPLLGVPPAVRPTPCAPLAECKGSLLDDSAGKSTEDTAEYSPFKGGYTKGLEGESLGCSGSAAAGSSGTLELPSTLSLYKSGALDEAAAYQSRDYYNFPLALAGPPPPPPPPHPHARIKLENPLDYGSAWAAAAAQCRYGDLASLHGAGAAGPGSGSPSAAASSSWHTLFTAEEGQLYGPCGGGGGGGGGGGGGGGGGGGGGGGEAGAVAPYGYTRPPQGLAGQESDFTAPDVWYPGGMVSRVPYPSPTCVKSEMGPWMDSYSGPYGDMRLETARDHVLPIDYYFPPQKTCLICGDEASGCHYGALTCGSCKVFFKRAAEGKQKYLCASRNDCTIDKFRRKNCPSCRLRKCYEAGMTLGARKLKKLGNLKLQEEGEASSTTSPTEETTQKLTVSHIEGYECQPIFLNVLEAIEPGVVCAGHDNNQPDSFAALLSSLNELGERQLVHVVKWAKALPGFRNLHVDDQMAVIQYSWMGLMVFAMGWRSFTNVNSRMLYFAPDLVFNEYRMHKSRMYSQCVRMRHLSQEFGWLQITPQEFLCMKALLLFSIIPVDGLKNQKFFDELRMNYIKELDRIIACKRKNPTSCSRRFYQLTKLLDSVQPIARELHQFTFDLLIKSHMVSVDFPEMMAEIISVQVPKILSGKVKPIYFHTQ

The target of test [18] is Nuclear receptor subfamily 1 group I member 3 (Homo sapiens) (UniProt Q14994). Briefly: ATG_CAR_TRANS: Attagene TRANS-FACTORIAL HepG2 Assay for human Constitutive Androstane Receptor (CAR) (AID 2282969; active means hit-call score of the fitted dose curve at least 0.9, where 1 is the maximum;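 further: activators raise reporter mRNA above DMSO so AC50 marks induction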). The note with it: HepG2 Attagene TRANS-FACTORIAL CAR reporter. The method, boiled down:
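Readout is reporter mRNA induction, quantified by fluorescent primer extension and capillary electrophoresis after RT-PCR. Cells were HepG2 transiently carrying chimeric NR-Gal4 constructs with GAL4-UAS reporters, treated for 24 h; activity scored upward from DMSO.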

Test [19] concerns the target Steroid hormone receptor ERR1 (Homo sapiens) (UniProt P11474). The experiment in a line: ATG_ERRa_TRANS: Attagene TRANS-FACTORIAL HepG2 Assay for human Estrogen-Related Receptor alpha (ERRa) (AID 2282971; active means hit-call score of the fitted dose curve at least 0.9, where 1 is the maximum). The following applies: HepG2 Attagene TRANS reporter, ERRa transactivation. The method, boiled down: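 Reporter transcript induction was quantified by RT-PCR and capillary electrophoresis of FAM-labelled, HpaI-cut products after 24 h treatment of HepG2 cells carrying transiently transfected GAL4-UAS reporter units and an exogenous ERRa-Gal4 fusion; activity scored as increase over DMSO.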

Sequence of Transcription factor Sp1 (Homo sapiens) (P08047 whole entry, looked up): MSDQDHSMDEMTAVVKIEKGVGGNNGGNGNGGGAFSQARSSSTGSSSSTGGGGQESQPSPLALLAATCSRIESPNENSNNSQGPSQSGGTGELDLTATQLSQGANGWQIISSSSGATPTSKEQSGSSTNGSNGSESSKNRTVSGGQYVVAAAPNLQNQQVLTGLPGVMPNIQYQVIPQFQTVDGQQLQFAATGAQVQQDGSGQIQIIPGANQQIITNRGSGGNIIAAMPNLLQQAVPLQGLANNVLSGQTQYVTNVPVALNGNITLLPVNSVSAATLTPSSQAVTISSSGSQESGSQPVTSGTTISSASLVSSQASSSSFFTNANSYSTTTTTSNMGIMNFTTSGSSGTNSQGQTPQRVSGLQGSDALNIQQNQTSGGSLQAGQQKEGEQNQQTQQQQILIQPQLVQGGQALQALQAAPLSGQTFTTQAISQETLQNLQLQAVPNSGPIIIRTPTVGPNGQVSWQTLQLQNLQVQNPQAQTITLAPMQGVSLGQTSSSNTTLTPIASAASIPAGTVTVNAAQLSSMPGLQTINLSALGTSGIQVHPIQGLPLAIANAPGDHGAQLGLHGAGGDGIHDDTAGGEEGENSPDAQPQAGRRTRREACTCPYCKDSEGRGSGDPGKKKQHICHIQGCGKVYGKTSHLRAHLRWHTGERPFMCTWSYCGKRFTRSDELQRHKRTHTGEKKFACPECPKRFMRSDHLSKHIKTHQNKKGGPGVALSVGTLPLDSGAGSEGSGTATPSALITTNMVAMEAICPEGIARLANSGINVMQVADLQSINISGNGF
Sequence of Estrogen receptor (Homo sapiens) (P03372 whole entry, looked up, the tested form may be a part): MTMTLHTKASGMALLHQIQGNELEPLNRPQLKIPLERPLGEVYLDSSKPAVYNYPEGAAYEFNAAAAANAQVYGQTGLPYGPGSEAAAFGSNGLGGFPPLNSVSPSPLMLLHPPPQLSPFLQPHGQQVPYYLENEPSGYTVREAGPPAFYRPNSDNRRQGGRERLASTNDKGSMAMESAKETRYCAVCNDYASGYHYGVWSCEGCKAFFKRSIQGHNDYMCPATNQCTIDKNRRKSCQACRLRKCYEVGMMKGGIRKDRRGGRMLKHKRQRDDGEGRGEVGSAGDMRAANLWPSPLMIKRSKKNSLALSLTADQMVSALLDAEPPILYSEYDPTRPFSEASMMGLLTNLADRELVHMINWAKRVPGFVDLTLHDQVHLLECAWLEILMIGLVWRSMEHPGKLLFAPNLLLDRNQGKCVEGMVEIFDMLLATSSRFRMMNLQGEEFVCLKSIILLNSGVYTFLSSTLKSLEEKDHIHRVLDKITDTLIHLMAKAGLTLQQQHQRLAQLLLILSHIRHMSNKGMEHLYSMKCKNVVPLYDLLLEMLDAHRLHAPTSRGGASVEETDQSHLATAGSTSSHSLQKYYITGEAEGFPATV
Sequence of Steroid hormone receptor ERR1 (Homo sapiens) (P11474 whole entry, looked up, the tested form may be a part): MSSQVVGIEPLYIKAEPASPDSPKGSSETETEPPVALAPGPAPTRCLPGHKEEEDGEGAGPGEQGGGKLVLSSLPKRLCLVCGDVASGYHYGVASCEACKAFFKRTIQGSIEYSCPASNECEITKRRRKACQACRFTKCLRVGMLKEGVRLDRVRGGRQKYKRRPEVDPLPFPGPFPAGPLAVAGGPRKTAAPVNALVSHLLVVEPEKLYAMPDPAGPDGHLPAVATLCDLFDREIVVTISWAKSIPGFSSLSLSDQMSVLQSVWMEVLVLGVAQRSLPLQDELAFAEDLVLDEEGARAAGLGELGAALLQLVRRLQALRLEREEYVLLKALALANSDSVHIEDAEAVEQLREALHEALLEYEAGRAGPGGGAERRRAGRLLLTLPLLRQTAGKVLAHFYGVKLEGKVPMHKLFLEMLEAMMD
Sequence of Nuclear receptor subfamily 1 group I member 3 (Homo sapiens) (Q14994 whole entry, looked up, the tested form may be a part): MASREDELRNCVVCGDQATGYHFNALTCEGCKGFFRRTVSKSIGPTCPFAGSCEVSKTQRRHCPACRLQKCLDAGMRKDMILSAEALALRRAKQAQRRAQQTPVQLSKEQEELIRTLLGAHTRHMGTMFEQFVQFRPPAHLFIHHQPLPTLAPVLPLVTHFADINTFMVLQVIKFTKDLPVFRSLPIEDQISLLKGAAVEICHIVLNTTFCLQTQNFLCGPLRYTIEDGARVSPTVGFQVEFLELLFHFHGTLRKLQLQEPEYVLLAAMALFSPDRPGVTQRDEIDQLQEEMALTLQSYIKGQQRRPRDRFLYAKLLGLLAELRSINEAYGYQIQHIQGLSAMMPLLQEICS

`NNC(N)=S`: the outcome in test [1], in [2], in test [3], in test [4], in [5] and in test [6] was inactive. The outcome in test [7], in test [8], in test [9], in test [10], in test [11] and in test [12] was inactive. The call in test [13], in test [14] and in [15] was inactive.

As to `CC1=C(C(=O)Nc2ccccc2)S(=O)(=O)CCO1`, the AC50 in test [1] is 19.9 µM (active); in test [2], 5.02 µM (active); in test [13], 9.33 µM (active). Further, the outcome in [3], in test [4], in [5], in test [6], in test [7] and in test [8] was inactive. For the same molecule, the outcome in test [9], in test [10], in [11], in test [12] and in test [14] was inactive.

As for `CCOP(=S)(OCC)SCSCC`, the molecule was called inactive in [1], in test [5], in [6], in [7], in test [8] and in test [9]. The call in [10], in test [11], in test [12] and in test [14] was inactive. Also, the AC50 in test [2] was 11.7 µM (active); in [3], 176 µM (active); in [13], 35.4 µM (active); in test [16] it was 27.4 µM (active).

On to `OCC(F)(F)OC(F)(F)C(F)(F)OC(F)(F)CO`, for which the call in test [1], in [3], in test [4], in test [6], in test [7] and in [8] was inactive. For the same molecule, the result in [9], in test [10], in test [11], in test [12], in test [13] and in [14] was inactive. In test [17], the result was inactive. The AC50 is 74.8 µM (active) in test [2] and 9.78 µM (active) in test [16].

With `CCCCOCC1CO1` (centres undefined), the molecule was classed as inactive in test [1], in test [2], in [3], in test [4], in [6] and in test [7]. For the same molecule, the result in [8], in [9], in [10], in test [11], in test [12] and in test [13] was inactive. For the same molecule, the molecule was called inactive in test [18], in [19], in test [14] and in [15].
